About 83,000 compounds went through this panel and 20% of them were active in at least one assay; those are over-represented in the sample as a whole.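 The test compound was applied at a single concentration to cells in 96-well plates for 48 hours, and percent growth was recorded.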 Activity calls are given as the source filed them. The calls were made as follows: active = growth percent below 10; inactive = the rest.

The assay concerns MDA-MB-468 breast. Description: NCI-60 one-dose screen, 48 h (100 = growth as untreated, 0 = no growth, -100 = all killed). Particulars: 10 µM unless noted.
`CCN(CC)Cc1cc(Nc2c3ccccc3nc3cc(Cl)ccc23)ccc1O`: the growth is -72.4% (active). Regarding `C[C@]12CC[C@H]3[C@@H](CC=C4C[C@@H](O)CC[C@@]43C)[C@@H]1CC[C@@H]2[C@](C)(O)CCc1cccnc1`, the growth is 25.3% (inactive). As to `COc1cc(N)ccc1Nc1c2ccccc2nc2ccccc12`, the growth is 92.4% (inactive). Regarding `CCC(C)Nc1ccc(NC(C)CC)cc1` (stereo not drawn), the growth was 8.07% (active). Consider `CC[C@@H](C)OC(=O)c1nn(C(C)=O)c2ccccc12`, for which the growth was 82.4% (inactive).

With `Cc1ccc2c(Cn3cc(CSc4nc5ccccc5o4)nn3)cc(=O)oc2c1`, the growth was 113% (inactive).

As for `CCOC(=O)c1c2c(n3ccccc13)C(=O)c1ncccc1C2=O`, the growth is 80.8% (inactive). Next, `CC1=C([Se]CC(OC(=O)[C@@H](CO)NC(=O)OC(C)(C)C)C(=O)NC(C)(C)C)C(=O)c2ccccc2C1=O` (stereo partly drawn): -74.2% (active).

On to `N=C(N)c1ccc(-c2ccc(-c3cc(Cl)cc(Cl)c3)s2)nc1`, for which the growth is 15.7% (inactive). The value for `Cc1cc(NC(=O)Nc2cccc3ccccc23)no1` was 107% (inactive). The value for `CNC(=O)OC1C(O[C@H]2C[C@H]3[C@@H]4CC=C5C[C@@H](O)CC[C@]5(C)[C@H]4CC[C@]3(C)[C@H]2[C@H](C)C(=O)CCC(C)C)OCC(O)C1OC1OCC(O)C(O)C1OC(=O)c1ccc(OC)cc1` (stereo partly drawn) was -0.149% (active); that for `NC(=O)Nc1ccc2ncnc(Nc3ccc(Cl)cc3)c2c1` was -7.15% (active); that for `CCNC(=O)Nc1ncccc1OCc1ccc(F)cc1` was 101% (inactive).

As to `C/C=C(/C)C(=O)O[C@@H]1CC(C)(C)CC2C34OC(=O)[C@@]21CC[C@@]3(C)[C@]1(C)CCC2C(C)(C)C(=O)CC[C@]2(C)C1C[C@@H]4Cl` (stereo partly drawn), the growth was 80.5% (inactive).

Take `CC(=O)c1cc(C(=O)c2ccc3c(c2)Sc2ccccc2N3)n2ccccc12`: the growth is 3.96% (active). Next, `O=C1Nc2ccccc2/C1=C/c1cccn1CCCCn1c2ccccc2c(=O)c2ccccc21`: 51% (inactive); `CN(C)c1ccc(N=C2C=CC(=O)c3ccccc32)cc1`: 65.6% (inactive); `Cn1cc(-c2nonc2-c2c[nH]c3ccccc23)c2cccnc21`: -12.9% (active). Turning to `CCN1CCN(CC(=O)N2c3cccc4cccc(c34)N(C(=O)CN3CCN(CC)CC3)C2c2cn(-c3ccccc3)nc2-c2cccc([N+](=O)[O-])c2)CC1`, the growth is -47.8% (active). Next, `Cn1c2c(c(=O)[nH]c1=O)NC1=C(C(=O)c3ccccc31)C1(C=C(O)c3ccccc31)N2` (stereo not drawn): 100% (inactive); `CS(=O)(=O)c1nsc(N)n1`: 109% (inactive). Next, `O=C(CSc1oc(-c2ccccc2)nc1S(=O)(=O)c1ccccc1)Nc1ccc(F)cc1`: 50.1% (inactive); `O=c1[nH][n+](-c2ccc(Br)cc2)no1`: 86.1% (inactive). For the compound `N#Cc1c(-c2ccc(Cl)cc2)csc1NC(=O)Nc1cccc(C(F)(F)F)c1`, the growth is 7.03% (active). Next, `CC1=CC(=O)CC(C)(C)[C@@]1(O)/C=C/C(C)=C\C(=O)O`: -45.1% (active); `CC1CCCN(CCCCOc2ccc(-c3ccc(C#N)cc3)cc2)C1` (stereo not drawn): 87.6% (inactive); `N=c1ccn2c(n1)OC1C(O)C(CO)OC12` (stereo not drawn): 6.2% (active). As to `Cc1cc(Cl)ccc1NC(=O)c1cc2ccccc2cc1O`, the growth is -9.61% (active).

For the origin of these results see PubChem BioAssay (NCI).
